Where “and” joins values, the source holds several entries; their conditions need not be identical. Equal entries are not always repeated. About 1,200 (55%) of roughly 2,200 compounds were called active. No cut-off is given here; in the data, nearly all actives have IC50 up to about 92 µM. The set was probably picked from earlier hits. The list shows a part of the results.
experiment: counter assay for TAg ATPase ADP read-out – biochemical, ADP-Hunter, fluorescence, counter-screen (AID 2501); settings: series mostly up to 100 µM; inhibition: at the top concentration;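 note: purified T antigen ATPase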;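 for inhibition: 0% = enzyme with vehicle and 100% = reference inhibitor wells; higher means more inhibition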

SMILES | inhibition | IC50
CC(C)CC(NC(=O)C1CCC(=O)N1C(=O)OCc1ccccc1)C(=O)NC(Cc1ccccc1)C(N)=O (stereo not given) | -23% (inactive) | –
CCc1cc2c(Nc3ccc(O)cc3)nc(C)nc2s1 | – | 4.69 µM (active)
CCc1cc(N2CCOCC2)cc2c1[nH]c1ccccc12 | – | 6.15 µM (active)
Cc1nc2ccccc2c(=O)n1/N=C/c1cn(-c2ccccc2)nc1-c1cccs1 | -4.96% (inactive) | –
O=C1NC(=Nc2ccc(O)cc2)S/C1=C/c1ccco1 | – | 5.16 µM (active)
C=CCSc1nc(N)c(NC(=O)c2ccco2)c(=O)[nH]1 | -24.7% (inactive) | –
Cn1c(SCC(=O)N/N=C/c2ccc(O)c(O)c2)nc2ccccc21 | – | 6.12 µM (active)
COc1ccc(C2=CC3=C(Br)C(=O)C(C)(OC(=O)c4ccco4)C(=O)C3=CO2)cc1 (stereo not given) | 9.67% (inactive) | –
CCN(CC)c1ccc(NC(=O)c2cccnc2)cc1 | – | 8.35 µM (active)
O=C(Nc1ccon1)c1cc2ccccc2oc1=O | 8.87% (inactive) | –
CCOC(=O)c1c(C)c(C(=O)Nc2ccc(N(C)C)cc2)c(C)n1CC | – | 10.6 µM (active)
O=C(Nc1ccc(O)cc1)c1ccc(NC(=O)C2CCCO2)cc1 (stereo not given) | – | 7.4 µM (active)
CC1=C(C#N)c2nc(N)c(C#N)c(C)c2/C1=C\c1ccc(-c2ccccc2C(=O)O)o1 | 24.6% (inactive) | –
COc1cc(-c2cc(=O)c3ccccc3o2)ccc1O | – | 3.14 µM (active)
O=C(Nc1ccccc1F)c1coc(=O)c(Br)c1 | -18.9% (inactive) | –
Cc1cccc(C)c1NC(=O)C(c1ccc([N+](=O)[O-])cc1)N(C)C(=O)c1ccccn1 (stereo not given) | -12.9% (inactive) | –
COc1cc(/C=C2\SC(=S)N(C(C(=O)O)c3ccccc3)C2=O)ccc1O (stereo not given) | – | 7.98 µM (active)
O=C1OC2(c3ccccc31)c1cc(I)c(O)c(I)c1Oc1c2cc(I)c(O)c1I | -22.2% (inactive) | –
COc1cnc(-c2ccccn2)nc1Oc1ccc(Cl)c2ccccc12 | -37.7% (inactive) | –
O=C(NCc1ccco1)Nc1cccs1 | 13.2% (inactive) | –
CN(C)c1ccc(C(=O)c2ccc(N(C)C)c(N)c2)cc1N | – | 4.76 µM (active)
CCN(c1ccccc1)S(=O)(=O)c1ccc(Cl)c(NC(=O)COC(=O)c2cc(O)c3ccccc3c2O)c1 | -35.6% (inactive) | –
Fc1ccccc1CSc1nnnn1-c1ccc2c(c1)OCO2 | -29.5% (inactive) | –
CN=C1S/C(=C\c2ccc(O)c(OC)c2)C(=O)N1C | – | 4.35 µM (active)
Nc1ccc(C(=O)Nc2ccccc2C(=O)O)cc1 | 9.15% (inactive) | –

SMILES | inhibition | IC50
Cc1cc([N+](=O)[O-])nn1CC(=O)NCc1ccccc1 | -19.7% (inactive) | –
CN(C(=O)COC(=O)CNC(=O)CNC(=O)c1ccc(Cl)cc1Cl)c1ccccc1 | 16.9% (inactive) | –
O=c1c2ccccc2nc(COc2ccccc2)n1/N=C/c1ccc(O)c(O)c1 | – | 12.1 µM (active)
COC(=O)NNC(=O)c1ccccc1C | -37.6% (inactive) | –
COc1cc(/C=N/NC(=O)c2ccccc2)ccc1O | – | 5.63 µM (active)
CCOc1cc(/C=C2\N=C3CCCCCN3C2=O)ccc1O | – | 5.66 µM (active)
O=S(=O)(Nc1c(O)ccc2ccccc12)c1ccccc1 | 20.4% (inactive) | –
Cc1ccc(N2CSC3=C(C#N)C(c4cccs4)CC(=O)N3C2)cc1 (stereo not given) | – | 23.6 µM (active)
COC(=O)c1ccccc1-n1c(C)nc(=O)c(-c2ccccc2)c1C | 10.8% (inactive) | –
CC(C)CCn1c(=O)c2ccccc2n2c(=S)[nH]nc12 | – | 10.9 µM (active)
COc1ccc(N2CSC3=C(C#N)C(c4cccc(OC)c4OC)CC(=O)N3C2)cc1 (stereo not given) | – | 5.84 µM (active)
Cc1cccc(-c2ncc(CN3CCCC(CO)(Cc4ccccc4C)C3)cn2)c1 (stereo not given) | 10.8% (inactive) | –
Nc1ccc(-c2nc3c(Cl)c(N)ccc3[nH]2)cc1 | – | 3.24 µM (active)
CN(Cc1ccco1)S(=O)(=O)c1nnc(NC(=O)c2cccc(Cl)c2)s1 | -22.5% (inactive) | –
CCOC(=O)c1c(NC(=O)/C=C/C(=O)O)sc(C)c1-c1ccc(Cl)cc1 | -27.3% (inactive) | –
CCNc1ccc(Br)cc(C(=O)/C=C/c2ccc(Cl)cc2Cl)c1=O | -54.5% (inactive) | –
Cc1coc2c1C(=O)C(=O)c1c-2ccc2c(C)cccc12 | -32.7% (inactive) | –
O=C(COc1cccnc1[N+](=O)[O-])c1ccc(Cl)s1 | – | 39.2 µM (active)
CCOC(=O)C1=C(O)/C(=C/c2cccc(OC)c2O)N=C1C | – | 7.3 µM (active)
CCn1cc(CN2CCC(n3nccc3NC(=O)c3ccccc3OC)CC2)cn1 | 10.8% (inactive) | –
Cc1ccc(C)c(S(=O)(=O)Nc2ccc(O)cc2)c1 | – | 6.11 µM (active)
O=C(O)CC(C(=O)O)n1nc(-c2ccccc2)cc1-c1ccccc1 (stereo not given) | -0.27% (inactive) | –
Cc1ccnc(NS(=O)(=O)c2ccccc2)n1 | -41.4% (inactive) | –
CCN(c1ccc(NC(=O)CN2C(=O)NC3(CCOc4ccccc43)C2=O)cc1)C(C)C (stereo not given) | – | 11.1 µM (active)
COc1ccc(NS(=O)(=O)c2ccc(NS(=O)(=O)c3ccc(SC)cc3)cc2)c(OC)c1 | 7.44% (inactive) | –

SMILES | inhibition | IC50
Cc1occc1C(=O)N/N=C/C=C/c1ccc(N(C)C)cc1 | – | 12.2 µM (active)
O=C(Cn1sc2ccccc2c1=O)NC12CC3CC(CC(C3)C1)C2 | 12.6% (inactive) | –
COC1=C/C(=C/c2c(N)n3nc(-c4ccc(C)cc4)sc3nc2=O)C=CC1=O | – | 10.8 µM (active)
CN(C)c1ccc(NC(=O)CN2CCN(c3ccc(F)cc3)CC2)cc1 | – | 2.66 µM (active)
C/C(CC(=O)Nc1ccc2ccccc2c1)=N\NC(=O)c1ccc(O)c(O)c1 | – | 5.4 µM (active)
CCOC(=O)c1ccc(NC(=O)CC2NCCNC2=O)cc1 (stereo not given) | -11.5% (inactive) | –
Cc1ccc(OCCC(=O)N2CCN(c3ccc(O)cc3)CC2)cc1 | – | 4.43 µM (active)
S=c1[nH]nc(-c2cc(-c3ccco3)[nH]n2)n1-c1ccccc1Cl | – | 6.42 µM (active)
O=C(Nc1ccc(CN2CCOCC2)cc1)c1ccc(N2CCCC2)c([N+](=O)[O-])c1 | -12.7% (inactive) | –
COc1cc(SC)ccc1C(=O)N1CCN(Cc2ccccc2)CC1 | -2.78% (inactive) | –
O=C(/C=C/c1ccc(O)c(O)c1)c1ccccc1O | – | 6.57 µM (active)
Cc1nonc1C(=O)N/N=C/c1ccc(O)c(O)c1 | – | 2.13 µM (active)
COC(=O)CN1C(=O)[C@@H]2[C@H](C1=O)[C@@H]1CC(C(=O)OC)=C[C@@H](C(=O)OC)[C@@H]3C1=C(C(=O)[C@]3(C)NC(=O)c1ccccc1)[C@@H]2C | 25.3% (inactive) | –
CC(=O)Nc1cccc(C(=O)OCC(=O)Nc2nnc(-c3ccccc3)o2)c1 | 24.2% (inactive) | –
C/C(=N/NC(=O)CSc1nc2ccccc2n1C)c1ccc(O)cc1 | – | 6.92 µM (active)
O/N=C(\c1ccc2c(c1)OCCO2)C1CCCCC1 | -5.27% (inactive) | –
COc1ccc(-c2cc(=Nc3c(C)n(C)n(-c4ccccc4)c3=O)c3ccccc3o2)cc1 | 25.9% (inactive) | –
O=c1[nH]c2cc3c(cc2cc1CN(Cc1cccnc1)Cc1nnnn1Cc1ccco1)OCCO3 | -30.1% (inactive) | –
CC(O)CCc1ccc(O)cc1 (stereo not given) | – | 8.46 µM (active)
Cc1nnc(Nc2ccc(O)cc2)[nH]c1=O | – | 3.89 µM (active)
O=c1cc(-c2ccc(O)cc2)oc2c(C3OCC(O)C(O)C3O)c(O)c(C3OC(CO)C(O)C(O)C3O)c(O)c12 (stereo not given) | – | 17.3 µM (active)
C#CCOCCOCCOCCNc1nc(N2CCN(C(=O)CCCCCCCCCCNC(=O)[C@H]([C@@H](C)CC)n3cc(CCCCCN)nn3)CC2)nc(N2CCN(C(=O)CCCCCCCCCCNC(=O)[C@@H]([C@H](C)CC)n3cc(CCCCCN)nn3)CC2)n1 | -11.2% (inactive) | –
CCN(CC)c1ccc(/C=N/N2CCOCC2)cc1 | – | 4.08 µM (active)
CCC(C)NC(=O)CC(c1ccccc1)c1cc(C)ccc1O (stereo not given) | 10.9% (inactive) | –
O=[N+]([O-])c1cccnc1SCc1ccccc1 | -42.5% (inactive) | –

SMILES | inhibition | IC50
COCCCNC(=S)N/N=C/c1ccc(O)cc1 | – | 1.83 µM (active)
COc1ccc(S(=O)(=O)N(CC(=O)NCc2ccccn2)c2ccc(Cl)cc2)cc1 | 12.9% (inactive) | –
O=C(O)CCC(=O)Nc1ccc(SSc2ccc(NC(=O)CCC(=O)O)cc2)cc1 | -10.5% (inactive) | –
N#C/C(C(=O)Nc1ccc(Cl)cc1)=C(/S)Nc1ccccc1 | – | 21.8 µM (active)
O=C1/C(=N/n2cnnc2)c2ccccc2N1Cc1ccccc1 | 2.34% (inactive) | –
c1ccc(CNc2ncnc3ccccc23)cc1 | – | 4.18 µM (active)
CCN(CC)S(=O)(=O)c1ccc(N2CCCCC2)c(NC(=O)/C=C/c2cc(OC)c(OC)c(OC)c2)c1 | 10.5% (inactive) | –
N#CSCC(=O)c1cccc2ccccc12 | 13.2% (inactive) | –
Cc1ccnc(NC(=S)NC(=O)/C=C/c2ccco2)c1 | 8.26% (inactive) | –
COc1cc(/C=C2/C(=O)ON=C2c2ccccc2)ccc1O | – | 14.4 µM (active)
Nc1c(/C=C2/C=CC(=O)C(O)=C2)c(=O)nc2sc(CC(=O)N3CCCC3)nn12 | – | 8.26 µM (active)
Cc1ccc(C(=O)C2CCN(CC(=O)Nc3ccc(N(C)C)cc3)CC2)cc1 | – | 6.37 µM (active)
CC(/C=N/n1c(-c2ccncc2)n[nH]c1=S)=C\c1ccco1 | – | 44.3 µM (active)
COc1ccc(/C=C(/C#N)C(=O)Nc2ccc(O)cc2)cc1C(=O)O | – | 2.62 µM (active)
Oc1ccc(NC(=S)Nc2ccccc2)cc1 | – | 4.74 µM (active) and 4.32 µM (active)
CCCCn1nc(NS(=O)(=O)c2cccc3nonc23)c2cc3cccc(C)c3nc21 | – | 20.5 µM (active)
COc1ccc(NC(=O)CN(C)C(=O)CCc2nc3cc(S(=O)(=O)N4CCOCC4)ccc3n2C)cc1 | -2.23% (inactive) | –
O=C(NCc1ccco1)/C(=C/c1ccc(C(F)(F)F)cc1)c1nc2ccccc2[nH]1 | -8.13% (inactive) | –
CC(Nc1ccc(N2CCOCC2)cc1)C(=O)N1c2ccccc2CC1C (stereo not given) | – | 8.86 µM (active)
C=CCc1cccc2cc(C(=O)Nc3ccc(S(=O)(=O)Nc4nnc(CC)s4)cc3)c(=O)oc12 | -26.6% (inactive) | –
N#C/C(=C\c1ccc(O)c(O)c1)C(=O)Nc1cccc2ncccc12 | – | 4.88 µM (active)
CC(/C=C/c1ccc(O)cc1)=N/O | – | 3.08 µM (active)
O=C1CNC(=S)N1CCc1ccc(O)c(O)c1 | – | 10.7 µM (active)
Cc1ccc(-c2cc(C(=O)NCc3ccco3)c3ccccc3n2)o1 | -48.7% (inactive) | –
COc1ccc(NC(=O)N2CCCc3cc(C)ccc32)c(OC)c1 | -15.2% (inactive) | –

Source: PubChem BioAssay AID2501 (Southern Research Specialized Biocontainment Screening …, 2010)
